# Results filed as inconclusive are left out. Unmarked numbers belong to inactive results. Active and inactive are the calls of the source. Calls follow the shape of the dose curve; as a rule, active = well fitted inhibition curve with a large enough effect; inconclusive = small, poorly fitted or top-dose-only effect; inactive = flat fitted curve, though single readings scatter.
# Tested on: astro (control astrocytes)
# Test: Drug repurposing screens with cells derived from glioblastoma tumor samples (AID 1345199); also: nearly all actives have a fitted effect of over 40% in size
# Details: viability, ATP luminescence, 48 h; series mostly up to 45.9 µM; activity, negative = cell killing: at the top concentration
# Method: CD133+ cells were isolated from GBM patient biopsies and cultured as neurospheres. Neurospheres from four patients were used to screen the NCATS pharmaceutical collection (NPC) library of approved drugs and bioactive compounds. […] The neurospheres were incubated with drugs for 48 hours in 1536-well format, then assayed with an ATP content cell viability assay. […] These hits were cherry picked to confirm activity in the four original GBM lines screened plus three other slower growing GMB lines (unable to yield enough cells for a full primary screen). Variable activities of the confirmed primary hits in the different GBM patient lines were observed. The patient line 206 responded to the greatest number of compounds and line 923 responded to the least amount of active compounds.
# % is scaled to controls: 0 for no effect and ±100 for the full control effect; potency is read from the fitted curve at half-maximal effect.
Structure (SMILES),"activity, negative = cell killing",Potency
c1ccc(CN2CCNCC2)cc1,-9% [at 194 µM],
COP(=S)(OC)SCN1C(=O)c2ccccc2C1=O,-17.1%,
C[C@]12CCC(=O)C=C1CC[C@@H]1[C@H]3CC[C@](C)(O)[C@@]3(C)CC[C@@H]12,-29.9% [at 91.6 µM],
COC(=O)[C@@H](N)CCCN/C(N)=N/[N+](=O)[O-],-0.153%,
CN1CC[C@]23c4c5ccc(O)c4O[C@H]2[C@@H](O)C=C[C@H]3[C@H]1C5,-29.9% [at 91.6 µM],
CN1C[C@H](C(=O)N[C@]2(C)O[C@@]3(O)[C@@H]4CCCN4C(=O)[C@H](Cc4ccccc4)N3C2=O)C=C2c3cccc4[nH]cc(c34)C[C@H]21,-8.83%,
CC(C)C[C@H](CN)CC(=O)O,-8.15%,
CCC1(CC)C(=O)C=CNC1=O,-6.92%,
CCC1(c2ccc(N)cc2)CCC(=O)NC1=O (stereo not given),-14.7%,
Nc1ccccc1,-0.126%,
CC(C)=CC1C(C(=O)OCN2C(=O)C3=C(CCCC3)C2=O)C1(C)C (stereo not given),-3.76%,
Nc1nc(N)nc(NC2CC2)n1,-17.1%,
CCCC(C)(COC(N)=O)COC(N)=O,-2.79%,
CCOC(=O)CC(SP(=S)(OC)OC)C(=O)OCC (stereo not given),,inactive
COc1cc(CCN)cc(OC)c1OC,3.29% [at 108 µM],
O=C(Nc1ccc(Br)cc1)c1cc(Br)cc(Br)c1O,,7.08 µM (active)
Clc1cccc(SC2CCNCC2)n1,,35.5 µM (active)
O=C1Nc2ccc(Cl)cc2C(c2ccccc2)=NC1O (stereo not given),,inactive
COc1ccc2c(c1OC)C(=O)O[C@H]2[C@@H]1c2cc3c(cc2CCN1C)OCO3,-14.1%,
c1ccc2c(c1)sc1ccccc12,-10.5%,

Structure (SMILES),"activity, negative = cell killing",Potency
C[C@]12CC[C@@H]3c4ccc(OC(=O)N(CCCl)CCCl)cc4CC[C@H]3[C@@H]1CC[C@@H]2OP(=O)(O)O,,10 µM (active)
CCN[C@@H](C)Cc1ccccc1,-0.993% [at 108 µM],
O=C(N/N=C/c1ccc([N+](=O)[O-])o1)c1cc([N+](=O)[O-])cc([N+](=O)[O-])c1O,-20.7%,
C[N+]1(CCF)[C@@H]2CC[C@H]1CC(OC(=O)C(O)(c1ccccc1)c1ccccc1)C2 (stereo not given in full),-10.7%,
CCC1(c2ccccc2)C(=O)N(COC)C(=O)N(COC)C1=O,-9.87%,
CC(C)c1c(CN(C)C(C)Cc2ccccc2)n(C)n(-c2ccccc2)c1=O (stereo not given),-8.4% [at 21.2 µM],
Nc1ccc([As](=O)(O)O)cc1,-9.2%,
Clc1ccc2c(c1)C(c1ccccc1)=NCc1nncn1-2,-9.67%,
CC(C)N(CCC(C(N)=O)(c1ccccc1)c1ccccn1)C(C)C (stereo not given),-13.3%,
CN1C(=O)NC(=O)C(C)(C2=CCCCC2)C1=O (stereo not given),,inactive
CNC(C)(C)Cc1ccccc1,-9.35% [at 21.2 µM],
O=C(CCCN1CCC2(CC1)C(=O)NCN2c1ccccc1)c1ccc(F)cc1,-21.1%,
COc1cc(CC(C)N)cc(OC)c1OC (stereo not given),-3.9% [at 108 µM],
COP(=S)(OC)Oc1cc(Cl)c(Cl)cc1Cl,,inactive
CC(NC(C)(C)C)C(=O)c1cccc(Cl)c1 (stereo not given),-13.6%,
O=[N+]([O-])O[C@H]1CO[C@H]2[C@@H]1OC[C@H]2O[N+](=O)[O-],0.374%,
CCOP(=S)(OCC)Oc1ccc2c(C)c(Cl)c(=O)oc2c1,-7.56%,
C=CCN1C[C@H](C)N([C@H](c2ccc(C(=O)N(CC)CC)cc2)c2cccc(OC)c2)C[C@H]1C,-18.1%,
CN=C1CN(O)C(c2ccccc2)=c2cc(Cl)ccc2=N1,,inactive
CCCN(CCC)C(=O)Cc1c(-c2ccc(Cl)cc2)nc2ccc(Cl)cn12,-14.1%,

# Reference: PubChem BioAssay (NCATS)
